# The supplement of paper PMC8728848
# Only a selection was taken, and the strongest signals are over-represented in it overall.
# B1: Flo1 (Saccharomyces cerevisiae), P32768 (protein)
# chain: SGATEACLPAGQRKSGMNINFYQYSLKDSSTYSNAAYMAYGYASKTKLGSVGGQTDISIDYNIPCVSSSGTFPCPQEDSYGNWGCKGMGACSNSQGIAYWSTDLFGFYTTPTNVTLEMTGYFLPPQTGSYTFKFATVDDSAILSVGGATAFNCCAQQQPPITSTNFTIDGIKPWGGSLPPNIEGTVYMYAGYYYPMKVVYSNAVSWGTLPISVTLPDGTTVSDDFEGYVYSFDDDLSQSNCTVPDPSNY
# Key:
# Assay in all cases: glycan array binding signal (z-score within array); higher = stronger binding
# Conditions in all cases: glycan notation: IUPAC condensed, linker removed
# [1] = target: Fuc(a1-2)Gal(b1-3)GalNAc(b1-4)[Neu5Ac(a2-3)]Gal(b1-4)Glc
# How it was run: (§1)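 From the Consortium for Functional Glycomics database, 3228 arrays were curated, keeping only those whose protein sequence was available. Binding is given as a within-array Z-score averaged across arrays sharing a protein sequence and across linkers. Negative Z-scores can be read as non-binding.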
# [2] = target: Fuc(a1-2)Gal(b1-3)GlcNAc(b1-2)Man(a1-3)[Fuc(a1-2)Gal(b1-3)GlcNAc(b1-2)Man(a1-6)]Man(b1-4)GlcNAc(b1-4)[Fuc(a1-6)]GlcNAc
# How it was run: as §1
# [3] = target: Fuc(a1-2)Gal(b1-3)[Fuc(a1-4)]GlcNAc(b1-2)Man(a1-3)[Fuc(a1-2)Gal(b1-3)[Fuc(a1-4)]GlcNAc(b1-2)Man(a1-3)]Man(b1-4)GlcNAc(b1-4)GlcNAc
# How it was run: as §1
# [4] = target: Fuc(a1-2)Gal(b1-3)[Fuc(a1-4)]GlcNAc(b1-2)Man(a1-3)[Fuc(a1-2)Gal(b1-3)[Fuc(a1-4)]GlcNAc(b1-2)Man(a1-6)]Man(b1-4)GlcNAc(b1-4)GlcNAc
# How it was run: as §1
# [5] = target: Fuc(a1-2)Gal(b1-4)Fuc(a1-3)]GlcNAc(b1-2)Man(a1-3)[Fuc(a1-2)Gal(b1-4)[Fuc(a1-3)]GlcNAc(b1-2)Man(a1-6)]Man(b1-4)GlcNAc(b1-4)GlcNAc
# How it was run: as §1
# [6] = target: Fuc(a1-2)Gal(b1-4)[Fuc(a1-3)]GlcNAc(b1-2)Man(a1-3)[Fuc(a1-2)Gal(b1-4)[Fuc(a1-3)]GlcNAc(b1-2)Man(a1-6)]Man(b1-4)GlcNAc(b1-4)GlcNAc
# How it was run: as §1
# [7] = target: Fuc(a1-2)[Gal(a1-3)]Gal(b1-3)GlcNAc(b1-3)GalNAc
# How it was run: as §1
# [8] = target: Fuc(a1-2)[Gal(a1-3)]Gal(b1-4)GlcNAc(b1-2)Man(a1-3)[Fuc(a1-2)[Gal(a1-3)]Gal(b1-4)GlcNAc(b1-2)Man(a1-6)]Man(b1-4)GlcNAc(b1-4)[Fuc(a1-6)]GlcNAc
# How it was run: as §1
# [9] = target: Fuc(a1-2)[Gal(a1-3)]Gal(b1-4)GlcNAc(b1-3)[Fuc(a1-2)[Gal(a1-3)]Gal(b1-4)GlcNAc(b1-6)]GalNAc
# How it was run: as §1
# [10] = target: Fuc(a1-2)[Gal(a1-3)]Gal(b1-4)[Fuc(a1-3)]Glc
# How it was run: as §1
# [11] = target: Fuc(a1-2)[GalNAc(a1-3)]Gal
# How it was run: as §1
# [12] = target: Fuc(a1-2)[GalNAc(a1-3)]Gal(b1-3)GalNAc(a1-3)[Fuc(a1-2)]Gal(b1-4)GlcNAc
# How it was run: as §1
# [13] = target: Fuc(a1-2)[GalNAc(a1-3)]Gal(b1-4)Glc
# How it was run: as §1
# [14] = target: Fuc(a1-3)[Gal3S(b1-4)]Glc
# How it was run: as §1
# [15] = target: Gal(b1-3)GalNAc(a1-3)[Fuc(a1-2)]Gal(b1-4)GlcNAc
# How it was run: as §1
# [16] = target: Gal(b1-3)GlcNAc(b1-2)Man(a1-3)[GlcNAc(b1-4)][Gal(b1-3)GlcNAc(b1-2)Man(a1-6)]Man(b1-4)GlcNAc(b1-4)GlcNAc
# How it was run: as §1
# [17] = target: Gal(b1-3)GlcNAc(b1-3)Gal(b1-4)GlcNAc(b1-3)Gal(b1-4)GlcNAc(b1-2)[Gal(b1-3)GlcNAc(b1-3)Gal(b1-4)GlcNAc(b1-3)Gal(b1-4)GlcNAc(b1-6)]Man(a1-6)[Gal(b1-3)GlcNAc(b1-3)Gal(b1-4)GlcNAc(b1-3)Gal(b1-4)GlcNAc(b1-2)Man(a1-3)]Man(b1-4)GlcNAc(b1-4)[Fuc(a1-6)]GlcNAc
# How it was run: as §1
# [18] = target: Gal(b1-3)GlcNAc(b1-3)Gal(b1-4)[Fuc(a1-3)]GlcNAc
# How it was run: as §1
# [19] = target: Gal(b1-3)[Fuc(a1-4)]GlcNAc(b1-2)Man
# How it was run: as §1
# [20] = target: Gal(b1-4)GalNAc(b1-3)[Fuc(a1-2)]Gal(b1-4)GlcNAc
# How it was run: as §1
# [21] = target: Gal(b1-4)GlcNAc(b1-2)Man(a1-3)[Gal(b1-4)GlcNAc(b1-2)Man(a1-6)]Man(b1-4)GlcNAc(b1-4)GlcNAc
# How it was run: as §1
# [22] = target: Gal(b1-4)GlcNAc(b1-2)Man(a1-6)[Man(a1-3)]Man(b1-4)GlcNAc(b1-4)GlcNAc
# How it was run: as §1
# [23] = target: Gal(b1-4)GlcNAc(b1-2)[Gal(b1-4)GlcNAc(b1-4)]Man(a1-3)[Gal(b1-4)GlcNAc(b1-2)Man(a1-6)]Man(b1-4)GlcNAc(b1-4)GlcNAc
# How it was run: as §1
# [24] = target: Gal(b1-4)GlcNAc(b1-2)[Gal(b1-4)GlcNAc(b1-4)]Man(a1-3)[Gal(b1-4)GlcNAc(b1-2)[Gal(b1-4)GlcNAc(b1-6)]Man(a1-6)]Man(b1-4)GlcNAc(b1-4)GlcNAc
# How it was run: as §1
# [25] = target: Gal(b1-4)GlcNAc(b1-2)[Gal(b1-4)GlcNAc(b1-4)]Man(a1-3)[GlcNAc(b1-4)][Gal(b1-4)GlcNAc(b1-2)Man(a1-6)]Man(b1-4)GlcNAc(b1-4)GlcNAc
# How it was run: as §1
# [26] = target: Gal(b1-4)GlcNAc(b1-3)Gal(b1-3)GalNAc
# How it was run: as §1
# [27] = target: Gal(b1-4)GlcNAc(b1-3)Gal(b1-4)GlcNAc(b1-2)Man(a1-3)[Gal(b1-4)GlcNAc(b1-3)Gal(b1-4)GlcNAc(b1-2)Man(a1-6)]Man(b1-4)GlcNAc(b1-4)[Fuc(a1-6)]GlcNAc
# How it was run: as §1
binder,measurement,setting,value
B1,glycan array binding signal (z-score),[1],-0.19
same,glycan array binding signal (z-score),[2],1.41
same,glycan array binding signal (z-score),[3],-0.362
same,glycan array binding signal (z-score),[4],2.44
same,glycan array binding signal (z-score),[5],3.01
same,glycan array binding signal (z-score),[6],2.48
same,glycan array binding signal (z-score),[7],2.18
same,glycan array binding signal (z-score),[8],3.01
same,glycan array binding signal (z-score),[9],0.353
same,glycan array binding signal (z-score),[10],-0.047
same,glycan array binding signal (z-score),[11],-0.514
same,glycan array binding signal (z-score),[12],0.065
same,glycan array binding signal (z-score),[13],0.017
same,glycan array binding signal (z-score),[14],0.119
same,glycan array binding signal (z-score),[15],-0.653
same,glycan array binding signal (z-score),[16],1.05
same,glycan array binding signal (z-score),[17],2.69
same,glycan array binding signal (z-score),[18],-0.364
same,glycan array binding signal (z-score),[19],2.33
same,glycan array binding signal (z-score),[20],0.699
same,glycan array binding signal (z-score),[21],-0.067
same,glycan array binding signal (z-score),[22],0.098
same,glycan array binding signal (z-score),[23],-0.087
same,glycan array binding signal (z-score),[24],0.251
same,glycan array binding signal (z-score),[25],0.797
same,glycan array binding signal (z-score),[26],-0.714
same,glycan array binding signal (z-score),[27],8.23
